# Source: PubChem BioAssay
# CYP2C19 inhib – inhibitors of human CYP2C19 | CYP2C19 Supersomes, luciferin-H EGE luminescence, 30 min | actives 21% (n = 96,000) | inhibition, % at 5 µM;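 active = CYP2C19 inhibition above a set limit at 5 µM in the primary screen, cut at about 50% in these data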
# CYP2C19 activ – cytochrome P450 2C19 (human) activation; recombinant CYP2C19, luciferin-H EGE luminescence; active compounds read high; 0 = fully inhibited enzyme, 1 = untreated enzyme; activation factor at 5 µM; 96,000 tested, under 10 active;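 active = activation factor of at least 2 at 5 µM in the primary screen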
# Cav3 T inh – blocks human Cav3.2 T-type calcium channel. O95180. Cav3.2-expressing cells, Fluo-4 calcium fluorescence FDSS; active compounds read low. B-score at 10 µM. actives 4% (n = 100,000). AID 449739;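 active = single-dose well whose peak fluorescence ratio is a statistical outlier from its plate by either plate-standardised score or position-corrected B-score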
# CYP2C9 activ – CYP2C9 (human) activation; P11712; recombinant CYP2C9, luciferin-H conversion, luminescence; active compounds read high; factor 1 = untreated enzyme, 0 = blocked; activation factor at 5 µM; actives 1.4% (n = 96,000); AID 1024;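 active = activation factor of 2 or more for CYP2C9 at a 5 µM dose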
# CYP2C9 inh – blocks human cytochrome P450 2C9; AID 777; actives 20% (n = 96,000); P11712; inhibition, % at 5 µM; CYP2C9 Supersomes, luciferin-H conversion, luminescence;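 active = blocking of liver enzyme CYP2C9 beyond about 50% at 5 µM, limit read from the data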
# Hits are given with their value; n = inactive; x = no result given. Compounds with a hit are over-represented: about 27% of the library has one in this group of screens.
SMILES,CYP2C19 inhib,CYP2C19 activ,Cav3 T inh,CYP2C9 activ,CYP2C9 inh
CCN(Cc1ccccc1)C(=O)Cn1cc2c(n1)CCCC2,n,n,n,n,n
COC(=O)c1cc(C#N)c(NCc2ccccc2)nc1C,n,n,n,n,n
CCc1ccc(C2CC(=O)N3CN(c4ccccc4)CSC3=C2C#N)cc1 (stereo not given),n,n,n,n,53
COc1cccc(-n2nc(-c3ccnn3-c3ccc(C)cc3)c(=O)n(C)c2=O)c1,89,n,n,n,84
COc1cccc(C2C(C(C)=O)=C(O)C(=O)N2CCc2c[nH]c3ccccc23)c1 (stereo not given),n,n,n,n,70.2
Cc1ccc(C)c(S(=O)(=O)c2c(N)n(/N=C/c3ccco3)c3nc4ccccc4nc23)c1,63.0,n,n,n,85.7
OC(CC1CC12c1ccccc1-c1ncccc12)(c1ccccc1)c1ccccc1 (stereo not given),92,n,n,n,97
CC(NC(=O)c1ccc(-c2cc(C(F)(F)F)ccc2Cl)o1)c1ccccc1 (stereo not given),n,n,n,n,n
CCOC(=O)c1cnn(-c2nc(SC)nc3sc4c(c23)CCC4)c1N,n,n,n,n,n
C[C@H]1CCC[C@]2(O[C@H](CCO)C[C@@H](O)[C@@H]2O)O1,x,x,n,x,x
COC(=O)c1sccc1NC(=O)CSc1ccc(Cl)cc1,n,n,n,n,n
CC(=O)c1ccc(Nc2nc(=O)c3cccnc3s2)cc1,n,n,x,n,n
CC1(C)CC(OC(=O)c2ccco2)CC(C)(C)N1O,n,n,n,n,n
NC(=O)C1CCN(C(=O)C2c3ccccc3C(=O)N3CCc4ccccc4C23)CC1 (stereo not given),n,n,n,n,n
COc1cc(O)c(C(CCN2CCCC2)c2cc(OC)c(OC)c(OC)c2)c(OC)c1 (stereo not given),x,x,n,x,x
O=C(c1noc2c1CCCC2)N1CCOCC1,n,n,n,n,n
O=C(c1ccco1)N(CC1CCCO1)c1nc(-c2ccccc2)cs1 (stereo not given),87.2,n,-3.06,n,84.8
COc1ccc2[nH]c(=O)c(CN(C(=O)c3ccccn3)C3CCCCC3)cc2c1,n,n,x,n,63
Cc1ccc(C)c(S(=O)(=O)Nc2ccc(S(=O)(=O)Nc3onc(C)c3C)cc2)c1,n,n,n,n,71
COc1ccc(C2(O)CCN(C(=O)NC3CCCCC3)CC2)cc1,n,n,n,n,n
Cc1ccc(C)c(NS(=O)(=O)c2cc(C(=O)Nc3ccccc3-c3ccccc3)ccc2Cl)c1,79,n,n,n,70
CCNS(=O)(=O)c1ccc(C(=O)Nc2ccccc2)cc1,n,n,n,n,97
COc1ccc(NC(=O)c2ccc(CN3CCN(c4ccccc4)CC3)cc2)cc1,n,n,n,n,n
O=C(NCc1ccc(F)cc1)N[C@@H](Cc1ccccc1)C(=O)O,n,n,n,n,n
Cc1cc2ccccc2n1CCNC(=O)C(C)Oc1ccccc1 (stereo not given),100,n,n,n,87
SMILES,CYP2C19 inhib,CYP2C19 activ,Cav3 T inh,CYP2C9 activ,CYP2C9 inh
COc1ccc(OC)c2[nH]c(=O)c(CCNC(=O)c3ccc(S(=O)(=O)N4CCCC4)cc3)cc12,n,n,x,n,62
CCSC(C)CC1C/C(=N/O)c2c(CC)noc2C1 (stereo not given),90.0,n,n,n,93.5
CCOC(=O)c1c(CN2CCCCC2)n(C)c2cc(Br)c(OC)cc12,n,n,n,n,n
O=C(OCc1nnc(-c2ccccc2)o1)c1ccc2c(c1)OCCO2,n,n,n,n,58
CSc1cccc(NS(=O)(=O)c2ccccc2)c1,n,n,n,n,66
COc1ccc(-n2ncc(S(=O)(=O)c3ccccc3)c2-c2ccc(Cl)cc2)cc1,n,n,-6.7,n,72.4
O=C(N/N=C/C1C(c2ccccc2)C1(Cl)Cl)c1cccc(Br)c1 (stereo not given),n,n,-6.7,n,70
O=C(NC1CCCC1)c1ccc(CSCc2ccccc2F)o1,92.5,n,n,n,86.5
c1ccc(CNCCN2CCNCC2)nc1,n,n,n,n,n
Cc1c(Cl)cccc1N1C(=O)C2ON(c3ccccc3)C(c3cccnc3)C2C1=O (stereo not given),56,n,n,n,n
CCN(CC)Cc1nc2c(c(=O)[nH]1)C1(CCCCC1)Cc1ccccc1-2,n,n,n,n,n
COCCCNC(=O)c1c(NC(=O)C2COc3ccccc3O2)sc2c1CCCC2 (stereo not given),82,n,n,n,92
COc1ccc(NC(=O)NCc2cccn2C)c(OC)c1,62,n,n,n,n
Fc1ccc(-c2csc3ncnc(Nc4ccc(N5CCOCC5)cc4)c23)cc1,n,n,n,n,n
Cc1ccc(Cn2ccc(=O)c(Cc3c(Cl)cccc3Cl)c2C)cc1,n,n,n,n,n
Cc1ccc2c(c1)c1c3n2CCN(C(=O)Cn2c(-c4ccccc4)noc2=O)C3CCC1 (stereo not given),n,n,n,n,50.1
COc1ccc(-n2c(Cc3cccn3C)nnc2SCC(=O)Nc2ccccc2OC)cc1,n,n,-2.7,n,n
Nc1cc(C(=O)OCC(=O)NCc2ccco2)ccc1Cl,60,n,n,n,n
Cc1ccc(C)n1-c1ccc(-n2cnnn2)cc1,73.6,n,n,n,n
O=C(NC(CSCc1ccccc1)C(=O)N/N=C/c1ccc(O)cc1O)c1ccc([N+](=O)[O-])cc1 (stereo not given),n,n,-4.7,n,n
O=C1C(C=NCCCn2ccnc2)=C(O)c2ccccc21,x,x,n,x,x
Cc1occc1-c1nnc(SCC(=O)Nc2ccccc2N2CCCCC2)n1C,n,n,n,n,n
COc1ccc(-c2noc(CN(C(=O)C(C)(C)C)C(C)C)n2)cc1,81,n,n,n,57
CCNS(=O)(=O)c1ccc(NS(=O)(=O)c2cc(C)ccc2C)cc1,64,n,x,n,97
NS(=O)(=O)c1ccc(CCNc2nc(CN3CCOCC3)nc3sc4c(c23)CCC4)cc1,n,n,n,n,n
SMILES,CYP2C19 inhib,CYP2C19 activ,Cav3 T inh,CYP2C9 activ,CYP2C9 inh
CCC(=O)N1CCCc2cc(S(=O)(=O)N3CCN(c4ncccn4)CC3)ccc21,98,n,n,n,96
CC(C)OC(=S)N/C(=N\S(=O)(=O)c1ccccc1)c1ccccc1,n,n,n,n,61
COc1ccccc1CC(=O)N(CCC#N)CCC#N,x,x,n,x,x
CCN1CCN(C(=O)c2cc(-c3cccnc3)nc3ccc(Br)cc23)CC1,n,n,n,n,n
C/C(=N\NS(C)(=O)=O)c1ccccc1,n,n,n,n,n
COc1ccc(CC(=O)NC(C)c2nnc(SCCOc3ccc(OC)cc3)n2C)cc1 (stereo not given),n,n,n,n,n
C=CC[n+]1c(-c2ccc(OC)c(OC)c2)csc1NNC(=O)Nc1ccccc1,n,n,n,n,n
CC(C)OC(=O)CSc1nnc(-c2ccncc2)n1N,86,n,n,n,56
COc1ccc(-c2nc(-c3ccccc3)c(-c3cc([N+](=O)[O-])ccc3C)[nH]2)cc1OC,n,n,n,n,n
CC(C)C1N=C2c3ccccc3N=C(SCC#N)N2C1=O (stereo not given),n,n,n,n,n
CCOC(=O)C1CCN(C(=O)CN(c2ccc(OC)c(OC)c2)S(=O)(=O)c2ccccc2)CC1,n,n,n,n,n
COc1ccc(OC)c(CNc2ccc(F)c(Cl)c2)c1,n,n,n,n,58.4
O=C(Oc1ccc2c(-c3ccccc3)cc(=O)oc2c1)C1CCCCC1,n,n,x,n,n
CCOc1ccccc1N(CC(=O)NC1CCCCC1)S(C)(=O)=O,n,n,x,n,n
COc1cc(OC)cc(C(=O)N2CCN(c3ncccn3)CC2)c1,n,n,n,n,n
